Screens: PubChem BioAssay, National Center for Advancing Translational Sciences (NCATS)
FMDV antiviral – High Throughput Screening for Foot and Mouth Disease Virus Antivirals. FMDV antiviral cell-based qHTS. Potency, µM (titrated, usually from 57.9 µM), for the others: at the highest dose activity change, negative = inhibition, most hits filed as inhibitors. actives 1.2% (n = 410,000); calls by dose curve; tested in HEK293T cells; also: read-out not given here; nearly all actives have a fitted effect of over 45% in size
Lassa entry inh – qHTS for Inhibitors of binding or entry into cells for Lassa Virus; Lassa virus pseudotype entry inhibition, cell reporter; Potency, µM (doses to about 37.9 µM), for inactives: at the top dose activity change, negative = inhibition, most hits filed as inhibitors; actives 1.2% (n = 300,000); AID 540256, 2011; calls by dose curve; tested in HEK293 cells; also: nearly all actives have a fitted effect of over 50% in size
Sm TGR inh – qHTS Assay for the Inhibitors of Schistosoma Mansoni Peroxiredoxins | Potency, µM (series often up to 114 µM), without a hit: top-dose activity change, negative = inhibition, most hits filed as inhibitors | actives 3% (n = 360,000) | purified TGR, DTNB reduction, TNB absorbance 405 nm | AID 485364, 2010; also: nearly all actives have a fitted effect of over 60% in size
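Kinetic colorimetric format: TGR-catalysed, NADPH-driven DTNB reduction monitored via TNB absorbance. Enzyme dispensed at 20 nM; compound exposure 15 min at room temperature before reaction start.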
HCV inhibitor – qHTS Assay for Inhibitors of Hepatitis C Virus (HCV); Huh7.5.1 HCVcc-Cre infection, luciferase reporter, 44 h; Potency, µM (top dose mostly 41.8 µM), for inactives: at the highest dose activity change, negative = inhibition, most hits filed as inhibitors; actives 3.4% (n = 340,000)
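Seed cells (1,000/well) for 4 h; treat with compound and infect with HCVcc-Cre, moi about 0.5. Incubate 44 h, then detect luciferase activity.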
RE007 growth inh – qHTS Assay for Inhibitors of the HIV-1 protein Vpr; AID 651644, 2012; actives 0.21% (n = 360,000); S. pombe RE007 Vpr strain, BacTiter-Glo ATP luminescence, 24 h; Potency, µM (titrated, usually from 92.2 µM), without a hit: at the top dose activity change, negative = less growth, hits mostly inhibitors; active = well fitted falling curve with a large enough effect; inconclusive = small, poorly fitted or top-dose-only effect; inactive = no such curve, though single readings can be large or run the other way; also: nearly all actives have a fitted effect of over 50% in size
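Fission yeast strain RE007, carrying one chromosomally integrated HIV-1 vpr copy, was seeded at OD 0.01 in PMG+AL medium with 23 nL pinned compound. After 24 h at 30 °C and 99% humidity, viability was read by BacTiter-Glo luminescence.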
Marburg entry inh – qHTS for inhibitors of binding or entry into cells for Marburg Virus | Marburg virus pseudotyped entry inhibition, cell reporter | Potency, µM (series often up to 37.8 µM), for the others: top-dose activity change, negative = inhibition, hits mostly inhibitors | actives 1.8% (n = 300,000) | AID 540276, 2011; calls by dose curve; tested in HEK293 cells
Active calls of the source: *; ? = inconclusive; . = no result given; [ ] = dose if it differs, or a comment. In the library only some 7.2% were active in any assay of this set; here they are far more common. Unless noted, calls follow the shape of the dose curve; as a rule, active = well fitted curve in the direction sought with a large enough effect; inconclusive = small, poorly fitted or top-dose-only effect, or another doubt; inactive = no such curve, though single readings can be large; an effect the other way counts as inactive or inconclusive. % is scaled to controls: 0 for no effect and ±100 for the full control effect; potency is read from the fitted curve at half-maximal effect.

SMILES	FMDV antiviral	Lassa entry inh	Sm TGR inh	HCV inhibitor	RE007 growth inh	Marburg entry inh
O=S(=O)(c1ccccc1)N1CCC2(CCN(c3ccncc3)CC2)CC1	-19%	.	.	.	.	.
O=C(CN(Cc1ccco1)Cc1ccco1)Nc1cc(S(=O)(=O)N2CCCCC2)ccc1Cl	?	.	-31%	10µM*	1%	.
CC1=CC[C@@H](COc2ccccc2)O[C@@]2(C1)C(=O)Nc1cccc(Br)c12	.	?	.	.	.	4%[14.2 µM]
O=C1/C(=C\c2ccco2)SC(=S)N1c1ccccc1	-2%	0%	?	-21%	-11%	?
COc1ccc(OC)c(NC(=O)c2c(NCc3ccc(OC)c(OC)c3)sc3c2CCC3)c1	?	-1%[46.1 µM]	-5%	.	.	.
COc1cccc(CC2(CO)CCCN(Cc3ccc(C)s3)C2)c1 (configuration not stated)	-19%	0%	11%	0%	-4%	?
CN(c1ccc(F)cc1)S(=O)(=O)c1ccc(Cl)c(C(=O)NCC2CCCO2)c1 (configuration not stated)	6%	1%	2%	-15%	-8%	-1%
CCOC(=O)c1cc(-c2ccc(F)cc2)n(CCC(=O)NC2CCN(Cc3ccccc3)CC2)c1C	-8%	?	3%	4µM*	-7%	?
O=C(NCCN1CCOCC1)c1cnn(-c2nccc(-c3ccccc3F)n2)c1C1CC1	40%	.	.	.	.	.
COc1cc(OC)cc(C(=O)OCC(=O)NCc2ccco2)c1	-19%	.	?	0%	5%	.
CC(=O)Cc1nsc(NC(=O)c2ccc(COc3ccccc3)o2)n1	8%	-4%	45µM*	-6%	6%	7%
C[C@@H](C[C@H](N)C(=O)O)C(=O)O	11%	.	.	.	.	.
Cc1cc(Cl)c2oc(C(=O)N3CCN(c4ccncc4)CC3)c(C)c2c1	-15%	?	.	1.3µM*	6%	3.5µM*
N#Cc1cc(O)c(-n2nnc3ccccc32)cc1C#N	26%	-3%	-12%	19%	2%	2%
CCOC(=O)[C@H](C)Sc1nc(-c2cccs2)ccc1C#N	.	.	.	.	.	-1%
CCc1ccc(CNC(=O)CN2C(=O)C3CCCCN3c3ccc(C(=O)N4CCCC4)cc32)cc1 (configuration not stated)	20%	-8%[46.1 µM]	1%	.	.	.
CC(C)c1ccc(NC(=O)c2ccc3c(c2)CCCN3S(C)(=O)=O)cc1	10µM*	-24%[46.1 µM]	-6%	.	.	?
CC(c1ccon1)N(C)Cc1cn(C)nc1-c1cccc(Cl)c1 (configuration not stated)	?	-1%	28µM*	-8%	-20%	-7%[46.1 µM]
CCOc1ccc(-c2cc(C(=O)N/N=C(\C)c3cccnc3)c3ccccc3n2)c(OCC)c1	8%	?	2%	?	10%	4µM*
C/C(=N\NC(=O)c1ccccc1NC(=O)c1ccc(Cl)cc1)c1ccncc1	3.2µM*	?	-4%	-23%	4µM*	?
Cc1cccc(C(=O)N2CCC(=O)N([C@H](COCc3ccccc3)Cc3ccccc3)CC2)c1	-7%	.	.	.	-11%	.
COc1ccc(Nc2ncc(C(=O)N3CCN(Cc4ccccc4)CC3)c3ccccc23)cc1	?	?	1%	10µM*	7%	?
CSc1ccc(CCNC(=O)Cn2ccc3cc(S(=O)(=O)N4CCCCCC4)ccc32)cc1	?	3%[46.1 µM]	-3%	.	.	.
CCOC(=O)c1c(NC(=O)COC(=O)Cc2c[nH]c3ccccc23)sc(C(=O)N(C)C)c1C	-23%	19%	1%	14µM*	17%	4%[46.1 µM]
COc1ccc(-c2oc3ncn(CCN4CCOCC4)c(=N)c3c2-c2ccc(OC)cc2)cc1	?	?	-12%	13µM*	1%	16µM*
SMILES	FMDV antiviral	Lassa entry inh	Sm TGR inh	HCV inhibitor	RE007 growth inh	Marburg entry inh
O=[N+]([O-])c1cccc2c(N3CCCC3)ccnc12	?	?	-15%	3.5µM*	-12%	?
CCOc1cc(/C=N/NC(=O)N/N=C/c2ccc(O)c(OCC)c2)ccc1O	-27%	?	.	?	?	7.1µM*
O=C(OCC(=O)N1CCCC1=O)c1cc(Cl)ccc1O	18%	?	-2%	-3%	16µM*	13%
CCOC(=O)C1=C(CSc2nc(C)ccc2C#N)OC(N)=C(C#N)C1c1cccc(OC)c1OC (configuration not stated)	-22%	-3%	13µM*	0%	15%	0%
COc1ccc(N(Cc2ccccc2)S(=O)(=O)c2cccc(C(=O)Nc3ccccn3)c2)cc1	4%	13µM*	4%	?	2%	?
CCc1nc(-c2cc(S(=O)(=O)N3CCN(c4ccccc4OC)CC3)ccc2OC)no1	0%	0%[46.1 µM]	-3%	.	.	3%[46.1 µM]
O=C(COc1ccc2ccccc2c1)NC1CC(=O)N(c2ccc(F)cc2)C1 (configuration not stated)	-11%	-20%[46.1 µM]	15%	.	.	.
COCOc1c2c(c(OCOC)c3c(OCOC)cccc13)C(=NNS(=O)(=O)c1ccc(C)cc1)C1=C2CCCC1	.	.	.	.	.	-17%[14.2 µM]
CC(=O)c1ccc(NC(=S)NCc2cccnc2)cc1	16%	17%[46.1 µM]	40µM*	3%	7%	-17%[46.1 µM]
CC(=O)[C@H]1[C@@H]2C(=O)N(c3cccc(Cl)c3)C(=O)[C@@H]2[C@H]2c3ccccc3C=CN21	-8%	-6%	16µM*	-7%	-14%	0%
CN(CCO)C(=O)c1cn(C2CCN(Cc3cccc4ccccc34)CC2)nn1	-14%	.	.	.	.	.
CCOc1ccc(CCNC(=O)C2CCN(C(=O)N3CC(CC)Oc4ccc(C)cc43)CC2)cc1 (configuration not stated)	28µM*	-17%[46.1 µM]	-2%	.	.	.
CCOc1ccccc1NC(=O)C(Sc1ccccc1)c1ccccc1 (configuration not stated)	-28%	13µM*	17%	-16%	-18%	?
Cc1cc(C(=O)Cn2nc(C(=O)O)c3ccccc3c2=O)c(C)n1CCc1ccc(F)cc1	-24%	?	13%	-11%	-10%	5.6µM*
CCn1nnnc1SCC(=O)NCc1ccco1	4%	6%	25µM*	10%	8%	6%
COCCNc1nc(-c2ccccc2)nc2ccccc12	-10%	?	5%	?	-20%	?
FC(F)(F)C1=Nc2cccc3cccc(c23)N1	16µM*	?	18µM*	16%	-3%	4%
O=C(CCCC(=O)NCc1ccc(F)cc1)NCc1ccc(F)cc1	35µM*	27%	.	10%	6%	1%[46.1 µM]
COc1cc(/C=C/C(=O)c2ccc(F)cc2)cc(OC)c1OC	25µM*	?	.	?	-9%	?
Cn1ccc2c(OCC(=O)NCc3ccc(F)cc3)cccc2c1=O	0%	?	12%	.	.	.
COc1cc(NS(=O)(=O)c2ccc3c(c2)CC(C)N3C(=O)C2CCC2)cc(OC)c1OC (configuration not stated)	.	?	-2%	.	.	.
